Most compounds without a hit are left out; they make up all but 8.1% or so of the library.
Sfp PPTase inh = qHTS Assay for Inhibitors of Bacillus subtilis Sfp phosphopantetheinyl transferase (PPTase). 4'-phosphopantetheinyl transferase ffp (Bacillus subtilis), Q9F4F7. Biochemical Sfp PPTase activity, qHTS. Potency, µM, inactives show largest response in the series, negative = inhibition, hits mostly inhibitors. 310,000 tested, 3.5% active. AID 1490, 2009;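 also: the enzyme is Sfp with the accession as filed and its product quenches rhodamine fluorescence; 0% = enzyme reaction without inhibitor and -100% = no enzyme wells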
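Buffer: 50 mM Hepes-Na pH 7.6, 10 mM MgCl2, 0.01% Nonidet P-40, 0.01% BSA. Enzyme 15 nM, pre-exposed to compound 15 min; substrates then added and fluorescence change tracked over 30 min.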
Epigenetic reg = Quantitative High-Throughput Screen for Regulators of Epigenetic Control; murine LDR cells, GFP reporter derepression, 30 h; Potency, µM (doses to about 53.9 µM), for inactives: at the top dose GFP activation, actives largely listed as activators; 280,000 tested, 0.2% active; also: % of control where 0% means no effect; nearly all actives have a fitted effect of over 60% in size
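Murine LDR cells bearing a silenced CMV-driven GFP reporter were exposed to compound for 30 h at 37 C. After PBS washes, GFP-positive cells (20-120 um objects) counted by laser-scanning microplate cytometry.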
RORg inh = qHTS for inhibitors of ROR gamma transcriptional activity; Potency, µM (titrated, usually from 53.6 µM), for inactives: at the top dose activity change, negative = inhibition, actives largely listed as inhibitors; Drosophila S2 Gal4-RORgamma UAS-luciferase reporter, 20 h; AID 2551, 2010; 310,000 tested, 5.4% active; also: % is scaled to controls: 0 for no effect and ±100 for the full control effect; nearly all actives have a fitted effect of over 60% in size
Target sequence (P51450 whole entry, looked up, the tested form may be a part): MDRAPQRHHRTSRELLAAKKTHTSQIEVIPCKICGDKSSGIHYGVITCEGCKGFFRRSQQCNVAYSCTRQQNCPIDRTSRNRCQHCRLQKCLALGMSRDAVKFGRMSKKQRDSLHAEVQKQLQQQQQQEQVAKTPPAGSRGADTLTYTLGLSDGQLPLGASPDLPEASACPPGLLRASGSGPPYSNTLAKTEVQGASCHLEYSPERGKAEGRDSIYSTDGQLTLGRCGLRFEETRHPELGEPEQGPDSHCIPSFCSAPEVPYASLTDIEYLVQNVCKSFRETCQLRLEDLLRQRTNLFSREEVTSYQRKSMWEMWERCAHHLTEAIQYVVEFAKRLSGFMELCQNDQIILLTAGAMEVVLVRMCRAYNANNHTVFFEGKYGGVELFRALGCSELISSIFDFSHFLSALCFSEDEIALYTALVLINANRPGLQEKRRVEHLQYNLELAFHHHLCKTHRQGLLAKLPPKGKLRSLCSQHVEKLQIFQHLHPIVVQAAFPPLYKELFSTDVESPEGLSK
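Drosophila Schneider cells stably carrying a metallothionein-driven Gal4 DBD–ROR gamma fusion and a UAS-Photinus luciferase reporter were exposed to compound for 1 hr, then induced with copper sulfate (700 uM final) for 20 hr at ambient temperature before luminescence reading.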
PINK1 expr mod = A Quantitative High throughput Screen to Identify Chemical Modulators of PINK1 Expression | Potency, µM (series often up to 76.6 µM), for inactives: top-dose activation (PINK1 increase), actives largely listed as activators | PINK1 immunofluorescence, high-content cytometry, 24 h | AID 624263, 2012 | 410,000 tested, 0.2% active; active = well fitted activation curve with a large enough effect; inconclusive = small, poorly fitted or top-dose-only effect; cell line not stated here; also: % of control where 0% means no effect; nearly all actives have a fitted effect of over 65% in size
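Cells are seeded, rested 12 hours, then given compound at five concentrations or DMSO for 24 hours. After fixation, blocking and antibody staining, PINK1 amount and mitochondrial localization are scored; CCCP serves as control.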
VP16 counter = VP16 counterscreen qHTS for inhibitors of ROR gamma transcriptional activity. 310,000 tested, 3.5% active. Potency, µM (titrated, usually from 53.6 µM), inactives show at the highest dose activity, negative = inhibition, actives largely listed as inhibitors. Drosophila S2 Gal4-VP16 UAS-luciferase, luminescence, 20 h;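 also: Gal4-VP16 expression switched on by copper sulfate through the metallothionein promoter; % is scaled to controls: 0 for no effect and ±100 for the full control effect; nearly all actives have a fitted effect of over 50% in size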
ClpP mod = qHTS Assay for Activators of ClpP; purified B. subtilis ClpP, FRET peptide cleavage, 20 min; Potency, µM (titrated, usually from 57.5 µM), inactives show top-dose activity change, negative = active; 340,000 tested, 1.9% active; AID 651965, 2013; active = well fitted falling curve with a large enough effect; inconclusive = small, poorly fitted or top-dose-only effect; inactive = no such curve, though single readings can be large or run the other way; also: the source files actives as falling curves though it sought activators and does not explain the sign; nearly all actives have a fitted effect of over 65% in size
Target sequence (P80244 whole entry, looked up): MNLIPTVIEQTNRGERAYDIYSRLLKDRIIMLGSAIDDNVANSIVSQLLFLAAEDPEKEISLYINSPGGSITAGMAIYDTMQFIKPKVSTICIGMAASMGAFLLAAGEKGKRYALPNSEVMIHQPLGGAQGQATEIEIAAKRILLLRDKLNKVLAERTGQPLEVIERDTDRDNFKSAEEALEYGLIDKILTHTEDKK
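ClpP 10 microg/mL final, pH 8 Tris/KCl buffer with BSA, glycerol, Tween-20; compound pinned in; FRET-FV substrate; RT 20 min; Ex320/Em430; ΔFRET vs ADEP 5.8 microM, DMSO, no enzyme.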
Starred values were filed as active, the others as inactive; ? = inconclusive; . = no result given; [ ] = another dose, or the depositor's remark. Unless noted, calls follow the shape of the dose curve; as a rule, active = well fitted curve in the direction sought with a large enough effect; inconclusive = small, poorly fitted or top-dose-only effect, or another doubt; inactive = no such curve, though single readings can be large; an effect the other way counts as inactive or inconclusive. Potency is read from the fitted curve at half-maximal effect.

SMILES	Sfp PPTase inh	Epigenetic reg	RORg inh	PINK1 expr mod	VP16 counter	ClpP mod
CCc1nnc(NC(=O)C2CCCCC2)s1	32µM*	-1%	30%	0%[38.3 µM]	2%	1%
CN(C)c1ccc(/C=C(\C#N)c2nc(-c3ccc(Cl)c(Cl)c3)cs2)cc1	.	?	.	1%	.	-1%
CCNc1ncc2nc(-c3ccc(Cl)cc3)c(=O)n(C)c2n1	11%	.	-10%	7%	-3%	.
CC(C)(C)OC(=O)NCCCC[C@H](NC(=O)c1nc[nH]c1C(=O)NCC(=O)OCc1ccccc1)C(=O)OC(C)(C)C	21%	.	28µM*	2%	?	-1%
CCOc1ccc(-c2nn(CC(=O)NC3CCCC3)c3c2cnc2ccc(C)cc23)cc1	.	4%	.	1%	.	-11%
CC(C)NC(=S)N1CCC(Cc2ccccc2)CC1	2%	0%	1.1µM*	1%	-20%	.
O=C(Nc1nnc(S(=O)(=O)N2CCc3ccccc32)s1)c1cccc(Cl)c1	.	2%	.	9%	.	-4%
CCOc1ccc(-c2nc3c(c(CC)nn3-c3ccccc3)c3cc(OC)c(OC)cc23)cc1	.	-1%	.	0%	.	-11%
Cc1ccc(-c2nc3sc(CCNC(=O)c4ccc(Br)o4)c(C)n3n2)cc1	.	1%	.	1%	.	0%
O=C(CSc1nnc(-c2cccnc2)n1CCN1CCCCC1)Nc1cccc(Cl)c1	-14%	-1%	4%	1%	-15%	16µM*
Cc1ccccc1CNC(=O)C1CCCN(c2nnc(-n3c(C)ccc3C)s2)C1 (stereo not drawn)	.	?	.	0%	.	-14%
O=C(NC(=S)NCc1ccccc1)c1ccc(Br)cc1	.	.	.	1%	.	.
CC(C)(C)c1ccc(Cn2c(=O)cnc3ccccc32)cc1	-17%	.	22µM*	7%	?	.
CCCCC(=O)NC(=S)Nc1ccccc1C(=O)Nc1ccccc1	16%	0%	-29%	-7%[38.3 µM]	-1%	?
CC1(C)Cc2c(sc(NC(=O)c3ccc(C(=O)c4ccccc4)cc3)c2C(N)=O)C(C)(C)N1	-28%	.	?	4%	13µM*	16%
Cc1cc([N+](=O)[O-])ccc1NCc1ccccc1[N+](=O)[O-]	13%	7%	17%	1%	-9%	.
O=C(c1ccccc1)N(CCO)Cc1cc2cc3c(cc2[nH]c1=O)OCCO3	21%	0%	-9%	4%	-9%	.
COc1ccc(CNC(=S)Nc2ccc(Br)cc2)cc1	8%	.	10µM*	4%	11µM*	-1%
O=C(N/N=C/c1c[nH]c2ccccc12)c1cc(-c2ccccc2)n[nH]1	4%	0%	20%	-2%	2%	.
CC1(C)CC2CC(C)(CN2C(=O)COC(=O)CNC(=O)c2ccc(Cl)c(Cl)c2)C1 (stereo not drawn)	-1%	0%	11%	24%	-6%	25µM*
O=C(N/N=C/c1ccccn1)c1cc(-c2ccc3ccccc3c2)n[nH]1	8%	8%	16µM*	2%	16µM*	22µM*
CCC(C)c1ccc(OCc2ccc(C(=O)O)o2)cc1 (stereo not drawn)	12%	.	14µM*	0%	?	0%
Cc1cc2ncn(CS(C)(=O)=O)c2cc1C	-6%	0%	-1%	0%	-3%	.
CCn1c(-c2ccc(OC)c(OC)c2)n[nH]c1=S	?	5%	11µM*	-2%	-26%	-9%
O=[N+]([O-])c1ccc(N2CCN(Cc3ccccc3)CC2)s1	2%	.	-6%	5%	6%	.
SMILES	Sfp PPTase inh	Epigenetic reg	RORg inh	PINK1 expr mod	VP16 counter	ClpP mod
CC1Oc2ccccc2C=C1/C=N/NC(=O)c1ccccc1O (stereo not drawn)	-4%	1%	?	?	?	0%
O=C(NCCc1ccncc1)c1cnn(-c2ncc3c(n2)-c2ccccc2CCC3)c1C1CC1	.	.	.	0%	.	.
COc1cc(C(=O)Nc2nonc2-c2ccc(Cl)cc2)cc(OC)c1OC	.	-2%	.	2%	.	-2%
CCOC(=O)c1c(NC(=O)CCCOc2ccccc2C)sc2c1CCC(C)C2 (stereo not drawn)	.	-1%	.	1%	.	-8%
O=C(NCc1cccn1Cc1ccccc1)Nc1ccc(Br)cc1F	.	7%	.	12%	.	-2%
CC(C)CCC(CCN1CCCC1)c1ccc2c(c1)OCO2 (stereo not drawn)	-21%	-5%	23%	1%	2%	.
N#C/C(=C/c1ccc(N2CCOCC2)o1)C(=O)NC1CCCCC1	25µM*	1%	39%	3%	?	-1%
O=C(Nc1ccc(Cl)cc1)Nc1nnc(CSCc2ccccc2)s1	9%	-1%	5%	?	-1%	18µM*
O=C(COc1ccccc1)NC(=S)Nc1ccc(Br)cn1	9%	4%	13µM*	0%	?	-1%
O=C(NNc1ncnc2c1cnn2-c1ccccc1)c1ccccc1	.	-1%	.	-2%	.	0%
COc1cc(NC(=O)COc2c(C)cc(C)cc2[N+](=O)[O-])c(OC)cc1Cl	50µM*	0%	-5%	1%	-9%	.
Cc1cc(C)n(-c2cccc(C(=O)NCC3Cc4cccc(-c5cccnc5)c4O3)c2)n1 (stereo not drawn)	.	.	.	1%	.	.
NNc1nc2c(F)cc(F)cc2s1	-20%	0%	?	4%	18µM*	1%
CC(=O)Oc1cc2c(cc1Cl)C1(CC(c3ccccc3Cl)O2)CC(C)(C)NC(=S)N1 (stereo not drawn)	10%	0%	10µM*	4%	?	-3%
CCc1nc(NCCO)c(C#N)c2c1CSC(C)(C)C2	71µM*	1%	-1%	2%	-21%	4%
COc1ccc(Br)cc1CNC(=O)c1cc2ccccn2n1	.	-3%	.	-1%	.	-21%
CC(=O)C(C)Oc1ccc2c3c(c(=O)oc2c1)CCCCC3 (stereo not drawn)	71µM*	-2%	4%	0%	0%	?

Source: PubChem
